Test results taken from PMC12864922, “TDP-43 directly inhibits mRNA accumulation in neurites through modulation of mRNA stability”.
Whole data set: some 9,900 sequences, median “r (bound/input frequency ratio)” near 0.7, cut for the highest 2% near 6.5. This is one part of a sample in which the highest values are shown more often than they occur.

B1: ENSMUSG00000043670.57|Diras1|205:210 (ssRNA)
RNA: GGGAGUUCUACAGUCCGACGAUCGCUUCGAUAUCCGCAUGCUACCUGCCUCUUCACACCUCCAUAGCUUCAUCCUUUGCAGACCUCUCCCUCUAUAUCUCUUUGCUCCCCCACCCCCAUUCUAUCUGCACCCCACAACCACACACUGGAGGUUUGAUCCCUGUGGAUCUGAAAACAGGGACCUGGCUAAGGAACUGCUCAUCCCAGUCAGGCCCAGAGAGGUUACCUUGCCUCUCCAUCUCUGUCCCACACACCCCAGCCAUGCCCACUGUCCCUGUCCCUCACAUUCUAUCACUGUGACCUCCUCUUGCGGUCGCACUAGUGUGGAAUUCUCGGGUGUCAAGG
B2: ENSMUSG00000032194.139|Kank2 (ssRNA)
RNA: GGGAGUUCUACAGUCCGACGAUCGCUUCGAUAUCCGCAUGCUAGGAAAUGACCAACUUACAAGAAGUUAUGCUGACCUCCCUGUUCCCCACGGGGAGUGCUUGGCAGAGGAGACUACUUCUAGAAAUACUUUCAGACCUACAGACAAAAAAGAAAAAAGGCCAUUCCGGAGUGACUCCCAGCAUCACAGCCCAGAACCUCCUCCUCAAAGGAGAGUAAACAGAGACUGUGAUACUGACCAAGUACAGGCGCUCGCUAUGAAGCCCAUAUGUUCCUGAUUAAGAGCUGGCUGGCCUCAGAGCACCUCUUGCGGUCGCACUAGUGUGGAAUUCUCGGGUGUCAAGG
B3: ENSMUSG00000004113.476|Cacna1b|225:230 (ssRNA)
RNA: GGGAGUUCUACAGUCCGACGAUCGCUUCGAUAUCCGCAUGCUAAGAGAGAGAGAUCCAGUCAUGCAACACAAAUGGGAUCUACUUUUAAACAACAGUCCUUUGACUAGUUUGCUGCCUGAAUAAUAUUUACAAACUAAACUUUGGAUUCUGCUCUUGUUUCUACAAUGAUUUUUUGUAUAAAGCAAAGUCCUUGGAUUAAAUAAAAACAACCCAAAAAAAAAAUCAAAAUCAAAACCCAGGAUGCAACUGGGUGAUACCUGAGGACACACACACUCAGUGCGUCGGUGGAGAGGGUAUACUGCCUCUUGCGGUCGCACUAGUGUGGAAUUCUCGGGUGUCAAGG
B4: ENSMUSG00000090935.398|Synj2bp (ssRNA)
RNA: GGGAGUUCUACAGUCCGACGAUCGCUUCGAUAUCCGCAUGCUAAAUUUCCUUCUUUUCAGUAAAUUGGCCAGACUAUUAUUUUGACAUAAGAUUAUGAAGAGUUUUCCCGACAGUCUAGCAGUCACUUAACAGAUGUUGAUUGCACAUUAGUUUUGUCAGGACACCUUUAUAAAAAGAGAAAUGCACAUAUUUCAUCCAAAGGGACAUUGUGGUUACAGUUAGGAAGGAAACCCUUAAAAUGGAGUUAGUUAUCUAAGUGUAAGUUGUUUAUAUUACAGACAGCAAAAGAAAAUAGCUCCUGACUCUUGCGGUCGCACUAGUGUGGAAUUCUCGGGUGUCAAGG
B5: ENSMUSG00000043670.39|Diras1 (ssRNA)
RNA: GGGAGUUCUACAGUCCGACGAUCGCUUCGAUAUCCGCAUGCUAGCUCCUGCUCCUUCUCCCCCUCCUUCCUUCCUUUGCCUUGCCCCUCCCUCCUCCAUCUCUCUUCCCUCUUCCUGUCCCCACCAGCCUACAGUAAGGUUGGGCUCCAUCCCUGCCUCUUCACACCUCCAUAGCUUCAUCCUUUGCAGACCUCUCCCUCUAUAUCUCUUUGCUCCCCCACCCCCAUUCUAUCUGCACCCCACAACCACACACUGGAGGUUUGAUCCCUGUGGAUCUGAAAACAGGGACCUGGCUAAGGAACUCUCUUGCGGUCGCACUAGUGUGGAAUUCUCGGGUGUCAAGG
B6: ENSMUSG00000061578.1409|Ksr2 (ssRNA)
RNA: GGGAGUUCUACAGUCCGACGAUCGCUUCGAUAUCCGCAUGCUAGGACCUCAGGCCCACUGUUUUCUCCAUGUCUGUCUGUACUGACUGUUGCAGAAUGAGCUGAUGUAUGAUCUUGAUUCUCCAUUUUCCUUCUGGACCACAUGUCUCUUCCUUUUCCUUUUUAGAUCUGUCUUGCUCUCUGUCUCUCUCACUCAUUGCCAACAUGUUGCUGGGAAAGAAUAUUUGAUUUAGAUGCCAAUCAGGAAGGCAAGUAGGAUGGAUGGAUGAGUGAGUGGAUAGGUAGGUAUAUAAAUGGAUGGAUGCUCUUGCGGUCGCACUAGUGUGGAAUUCUCGGGUGUCAAGG
B7: ENSMUSG00000043670.197|Diras1 (ssRNA)
RNA: GGGAGUUCUACAGUCCGACGAUCGCUUCGAUAUCCGCAUGCUAAUCUGCGAGACUGUCCAGGAGACUUGAGUGGCUCCUGGGCCUGUGUCCCACCCAGAUGAGGGUGACUUAGAAUUCUGUGUUUAUGUGCCUGUGUGUGUGGAUGGGUGUGUGUCUGUCUUGGGAUGGGGUGUUCUUGCACCACUUUGUGUUCUUAGUGAGACCACAGUGUAAGUGGCCGUGUGUGUGUGUGGGGGGGGGCACCUAGACAUUGUGGUGUGUCUGUAUGGCUCUGUGUUUUCAGGGGUGGGUGACACAGGCCUCUCUUGCGGUCGCACUAGUGUGGAAUUCUCGGGUGUCAAGG
B8: ENSMUSG00000043670.204|Diras1 (ssRNA)
RNA: GGGAGUUCUACAGUCCGACGAUCGCUUCGAUAUCCGCAUGCUAGUGUCCCACCCAGAUGAGGGUGACUUAGAAUUCUGUGUUUAUGUGCCUGUGUGUGUGGAUGGGUGUGUGUCUGUCUUGGGAUGGGGUGUUCUUGCACCACUUUGUGUUCUUAGUGAGACCACAGUGUAAGUGGCCGUGUGUGUGUGUGGGGGGGGGCACCUAGACAUUGUGGUGUGUCUGUAUGGCUCUGUGUUUUCAGGGGUGGGUGACACAGGCCUGUCUGAUGAGCACCAGGUCUGUUCCAGGCUGUGGCAAGCUGGCUCUUGCGGUCGCACUAGUGUGGAAUUCUCGGGUGUCAAGG

target: TDP-43 (Homo sapiens, UniProt Q13148 1-414); assay: RNA Bind-n-Seq with designed 260-mer pool; 25 mM Tris-HCl, 150 mM KCl, 3 mM MgCl2, BSA (printed 500 mg/mL), 20 units/mL SUPERase IN; pH not stated; 500 nM RNA pool, 1 h, 4 C; TDP-43 5, 50, 500 nM; high values mean tight binding; details: protein: recombinant; tags: SBP (GST cleaved off with PreScission; pGEX-GST-SBP)
Outline: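 An in vitro-transcribed pool of 260-nt 3′ UTR oligos (500 nM) was incubated for 1 h at 4 °C with recombinant SBP-tagged TDP-43 at 5, 50 or 500 nM held on streptavidin beads. The buffer contained 25 mM Tris-HCl, 150 mM KCl, 3 mM MgCl2, BSA and SUPERase IN. Biotin-eluted bound RNA was sequenced, and binding, R, is each oligo's normalized read abundance in the bound sample over that in input.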

Sequence of TDP-43 (Q13148 whole entry): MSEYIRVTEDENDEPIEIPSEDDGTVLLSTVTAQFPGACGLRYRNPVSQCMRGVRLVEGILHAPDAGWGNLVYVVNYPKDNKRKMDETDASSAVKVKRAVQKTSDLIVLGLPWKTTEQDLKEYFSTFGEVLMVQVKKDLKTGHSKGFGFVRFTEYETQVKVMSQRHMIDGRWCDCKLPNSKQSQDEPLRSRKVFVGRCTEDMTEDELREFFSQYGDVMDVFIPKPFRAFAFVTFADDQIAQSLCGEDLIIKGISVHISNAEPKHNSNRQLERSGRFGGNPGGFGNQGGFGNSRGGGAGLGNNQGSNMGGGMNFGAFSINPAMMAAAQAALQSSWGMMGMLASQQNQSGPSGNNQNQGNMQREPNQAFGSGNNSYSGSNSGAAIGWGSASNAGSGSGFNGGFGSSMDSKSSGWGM

Binder | binding signal
B1 | 2.63 R (bound/input frequency ratio)
B2 | 0.307 R (bound/input frequency ratio)
B3 | 0.46 R (bound/input frequency ratio)
B4 | 0.033 R (bound/input frequency ratio)
B5 | 5.05 R (bound/input frequency ratio)
B6 | 1.55 R (bound/input frequency ratio)
B7 | 7.91 R (bound/input frequency ratio)
B8 | 6.58 R (bound/input frequency ratio)
